# Experimental data reported in ChEMBL document CHEMBL4513216, “Probing the Open Global Health Chemical Diversity Library for Multistage-Active Starting Points for Next-Generation Antimalarials” (ACS Infect Dis, 2020).
# Hit rate of the full screen: of about 65,000 compounds, about 2,100 (3.2%) showed an effect of 50% or more. The median lay at about -52%. This excerpt belongs to a sample that is enriched for strong results.
# Test system: Plasmodium falciparum
# Assay: Screen against P. falciparum Asexual Blood Stage (ABS), at 5uM
# Assay type: functional, Dd2
# Settings: tested at 5 uM
row,SMILES,INHIBITION [%]
1,Cc1ccc(-c2nnc(CN3CC(n4cc(C)cn4)C3)o2)cc1,-29.5
2,O=C(NC1CCC1)[C@H]1C[C@H]2CN(CC3CC3)C[C@@H]1O2,-98
3,COc1cccc(OCCNCc2c(C)nn(C)c2N(C)C)c1,-31.9
4,CCc1ccc2nc(C)cc(C(=O)NC[C@@H]3CCNC[C@H]3O)c2c1,-49.3
5,Cc1cc(CNC(=O)NC(C)(CO)C2CC2)c(C)s1 (stereo not drawn),-55.5
6,Cc1noc(C)c1CN1Cc2ccnn2CC(C(=O)NCC2CC2)C1 (stereo not drawn),-30.3
7,O=S(=O)(NCc1ccccc1)N1CCCN(c2ccncc2)CC1,-0.943
8,CN1CCN(C[C@@H]2CN(C3Cc4ccccc4C3)C[C@@H]2CO)CC1,51.4
9,Cc1ccc(C(C(=O)NC(C)(C)CN2CCCC2)N(C)C)cc1 (stereo not drawn),52
10,C/N=C1/c2cc3cc(OC)ccc3n2CCN1Cc1ccccc1,25.3
11,O=C(NCCN1CCCCC1)c1ccn(-c2ccc(F)cc2)n1,46.1
12,CCS(=O)(=O)N1CCC(NC(=O)c2cc3ccccc3cc2O)CC1,6.29
13,COc1ccc(-c2n[nH]c(C)c2CC(=O)NCC2CCOCC2)cc1,6.29
14,CN(Cc1cncnc1)[C@@H]1CN(Cc2ccco2)C[C@@H]2CCCO[C@@H]21,-7.65
15,O=C(C1CCOCC1)N1CCO[C@H]2[C@H](Oc3ccccn3)CC[C@@H]21,-53.1
16,Cc1ccccc1C(=O)N1Cc2c(Cn3ccnc3)nn(C)c2C1,-35.3
17,Cn1c(CN2CCOCC2)cc(=O)c(O)c1CN1CCCC1,-205
18,c1ccc(Cc2noc(CN3CCCCC3Cn3cncn3)n2)cc1 (stereo not drawn),-14.9
19,CC(c1ccc(Cl)cc1)N1CCN(CCS(C)(=O)=O)CC1 (stereo not drawn),-38.8
20,COc1cc(N2C[C@@H]3COC[C@]3(COCc3ccncc3)C2)ncn1,-1.95
21,O=C1CC(CNc2cncc(Br)c2)c2ccccc2N1 (stereo not drawn),12.2
22,CCC(NC(=O)CN(C)Cc1ccc(C)o1)c1ccc(Br)cc1 (stereo not drawn),37.3

row,SMILES,INHIBITION [%]
1,c1ncn(CC2CCCN(Cc3cn4ccsc4n3)C2)n1 (stereo not drawn),-48.4
2,COc1cccc(-c2cc(NCCN(C)C)nc3[nH]ccc23)n1,53.1
3,COCCN1C[C@@H]2CC[C@H]1CN(C(=O)c1ccc(Cl)cc1)C2,-61.5
4,CCCS(=O)(=O)N1CCC2(CC1)CN(C(=O)N(C)C)c1ccccc12,-7.36
5,Cc1ccccc1NC(=O)CCNC(=O)c1ccoc1,-37.5
6,Cc1cc(N2C[C@H](C3CC3)[C@@H](N)C2)nc(N2CCCCC2)n1,56.4
7,Cc1ccc(CN2Cc3nccn3CC(CN(C)C)C2)s1 (stereo not drawn),-47.7
8,COc1ccc(-c2cnc(N(C)C)nc2C2CNCCO2)cc1 (stereo not drawn),28.8
9,O=C(CNCCn1cccn1)NCC1(c2ccccc2)CCC1,-77
10,O=C(O)Cn1ccc(=O)c2ccccc21,-123
11,CCC(CNC1CCN(C(C)=O)CC1)Oc1ccccc1Cl (stereo not drawn),48.8
12,COCc1cccc(CNCc2c(C(C)C)nn(C)c2N(C)C)c1,36.5
13,CN(Cc1ccccc1)CC1CC2(CO1)CN(c1nncs1)C2 (stereo not drawn),-0.698
14,CCCc1nc(CNCC2CCCN2c2cccnn2)cs1 (stereo not drawn),37.5
15,COc1ccccc1CNC(=O)COc1c(C)n(C)ccc1=O,-82.3
16,c1coc(CN2CC[C@H]3O[C@@H](COCC4CC4)CC[C@H]32)c1,-93.2
17,CN(Cc1ccco1)[C@@H]1CN(Cc2cccnc2)C[C@@H]2CCCO[C@@H]21,29.1
18,c1cncc(-c2noc(CN3CCOC(Cn4cccn4)C3)n2)c1 (stereo not drawn),10.9
19,NC(=O)NCC(=O)N1C[C@@H]2CC[C@H]1CN(Cc1ccccc1)C2,-9.53
20,O=C(Nc1cccc2c1CCCC2)c1cccnc1N1CCCNCC1,53.6
21,c1cnn(CCNCCCOc2ccc3c(c2)OCO3)c1,23.5
22,Cc1ccc2c(c1)OCCCC2NC1CCN(C)CC1 (stereo not drawn),50.3

row,SMILES,INHIBITION [%]
1,Fc1cccc(N2CCCC3(CN(Cc4ccco4)CCO3)C2)c1 (stereo not drawn),43.7
2,COc1ccccc1Cc1nnc(SCCS(C)(=O)=O)o1,-75.9
3,N#Cc1ccc(F)c(CNC(=O)NC(CO)Cc2ccccc2)c1 (stereo not drawn),-90.6
4,Cc1cccc(CSc2ncc(Br)c(C(=O)O)n2)c1,-52.3
5,O=C(c1ncccn1)N1C[C@H]2CCC[C@@]2(COc2ccccn2)C1,14.9
6,Cc1nc(C)n(CC2CCCCN2Cc2nc(-c3ccco3)no2)n1 (stereo not drawn),61.7
7,COCc1nn(C)c2c1CN(Cc1cnn(C)c1)CC2,-6.19
8,COc1ccc(F)cc1CN1CCCC(c2cc(C(N)=O)[nH]n2)C1 (stereo not drawn),-14.1
9,CC(C)N(C)Cc1cnc2n1CCN(C(=O)Cc1ccccn1)C2,-6.41
10,CCC(=O)N(CCC(=O)O)Cc1ccc(F)c(F)c1,-62.6
11,COc1ccccc1NC(=O)CC(C)NCCc1sc(C)nc1C (stereo not drawn),22.2
12,O=C(Cn1cccn1)Nc1ccc(N2CCOCC2)cc1,-6.33
13,Fc1ccccc1CC1CCN(Cc2cscn2)CC1,45
14,CCc1nccn1-c1cccc(C2CCCN(C3CCCCC3)C2)n1 (stereo not drawn),53.2
15,c1ccc(-c2nc(CN3CCCC3Cn3cncn3)co2)cc1 (stereo not drawn),-69.1
16,CC(C)n1nc(CN(C)C)c2c1CN(CC1CC1)CC2,-87.1
17,COc1ccc(CN2CCCC(Nc3cccc(F)c3)C2)cc1O (stereo not drawn),63.3
18,O=C(NCC1CC1)Nc1ccc(OCC(F)(F)F)nc1,52.7
19,CC(C)Oc1ncnc2c1CCN(Cc1ccco1)CC2,61.2
20,CN(C)C(=O)CN1C(=O)CCC12CCN(Cc1cccs1)CC2,-98
21,CC(NCc1ccc(C(C)(C)C)cc1)c1ccc(S(C)(=O)=O)cc1 (stereo not drawn),-7.37
22,CC(C)CNC(=O)c1nn(C)c(NC(=O)Cc2ccccc2)c1F,-85.1

row,SMILES,INHIBITION [%]
1,Cc1nn(C)c(Cl)c1C1CCCN1CC(=O)NCc1ccco1 (stereo not drawn),-24.5
2,Cc1n[nH]cc1CNC(=O)Nc1cccc(OCC(F)(F)F)c1,-31.6
3,CC(C)c1nnc2n1CCN(Cc1ccc3c(c1)OCCO3)C2,-93.4
4,O=C1CCCCN1Cc1cccc(OC(F)F)c1,-103
5,CCOCC1CCN(C(=O)Nc2ccc3c(c2)CCCO3)C1 (stereo not drawn),-50.7
6,COc1c(CNC2CCOc3c(Cl)cccc32)c(C(C)C)nn1C (stereo not drawn),-60.2
7,Cc1nc(CN2CCCN(CCOc3ccc(C#N)cc3)CC2)no1,-71.7
8,CNS(=O)(=O)c1cccc(C(C)NCc2cccc(OC)c2)c1 (stereo not drawn),3.75
9,CCN1CCC(CC(=O)NCc2nc(C)cc(C)n2)CC1,-46.7
10,CS(=O)(=O)N1CCC2(CC1)CN(CC1CCOC1)c1ccccc12 (stereo not drawn),-50.1
11,COc1cc(OC)cc(-c2cccc3c2OC(CN)C3)c1 (stereo not drawn),68.3
12,O=C1N(Cc2ccc(F)c(F)c2)CCCC12CCN(C1CCCCC1)C2 (stereo not drawn),60.9
13,CN1C(=O)CC(c2cnn(C)c2)C12CCN(C(=O)c1cscn1)CC2 (stereo not drawn),-21.4
14,CC(=O)N1CCCC1c1ccnc(Nc2cncnc2)n1 (stereo not drawn),-101
15,CC1=N[C@@]2(CC[C@@H]3CN(C(=O)NCc4cccc(F)c4)C[C@@H]32)C(=O)N1,-94.6
16,N[C@@H]1CC[C@@H](Nc2nccc(CCC(F)(F)F)n2)C1,-4.32
17,Cc1cc(NC(=O)CN2CCCC2c2noc(C)n2)n(C(C)(C)C)n1 (stereo not drawn),-108
18,O=C1CC2(CCCCN2C(=O)c2ccco2)CN1c1cccnc1 (stereo not drawn),-138
19,CCC(O)(CNCc1ncc[nH]1)c1ccc(Br)cc1 (stereo not drawn),67.5
20,Cc1cccc(C(=O)N2CCC[C@]3(C[C@@H](OCC4CC4)CO3)C2)n1,-156
21,CN1CC2(CCC1=O)CCN(CC[C@@H](O)c1ccccc1)CC2,-14
22,CCN1CCC2(CC1)CN(C(=O)c1cccnc1)c1ccc(Cl)cc12,13.4

row,SMILES,INHIBITION [%]
1,CC(C)(NCc1cccc(C(N)=O)c1)c1ccc2c(c1)OCO2,19.8
2,CCOc1ccnc(N2CCCN(c3nc(C4CC4)ns3)CC2)n1,52.1
3,Clc1ccc(N2CCC(C3CCN(Cc4cccnc4)CC3)C2)nc1 (stereo not drawn),12.7
4,COCCN1CCC(CNC(=O)C2(c3cccc(Cl)c3)CC2)C1 (stereo not drawn),-0.48
5,c1ccc(-c2cc(CNCCN3CCOCC3)c3nnnn3c2)cc1,-57.2
6,COC(=O)c1cc(C(=O)N2CCCCCC2)n(-c2ccccc2)n1,-126
7,O=C(NCC(F)F)c1ccc(S(=O)(=O)NCCc2ccncc2)cc1,16.5
8,Cc1cccc(-c2ccc(C(=O)N3CCSCC3)c(=O)[nH]2)c1,-14.2
9,COc1ccccc1C1(CNc2snc(Cl)c2C#N)CCOCC1,27
10,COc1cccc(CN2CCCC2c2cncc(Nc3nncs3)n2)c1 (stereo not drawn),-8.54
11,Cc1nc(CNCc2c(C)nn(C)c2N2CCOCC2)cs1,27.5
12,Cc1ccccc1CN1CCC(NCC2CNc3ccnn3C2)CC1 (stereo not drawn),67.1
13,Cc1noc(C)c1CC(=O)N1CCCN(C)c2ccc(Cl)cc21,-70.5
14,O=C(NCc1ccco1)c1cccc(C(=O)NCc2ccco2)n1,-31
15,COc1ccc(-n2cccn2)c(CN2CCC3(CCCNC3)C2)c1 (stereo not drawn),68.3
16,Cc1ccc(CN2CCN(c3cncc(N(C)C)n3)CC2=O)cc1C,-30
17,COCC(c1cccc(C(F)(F)F)c1)N(C)C(=O)c1cccnc1 (stereo not drawn),66.9
18,CCc1noc(C(C)N(C)CC(=O)Nc2ccc(Cl)c(C(F)(F)F)c2)n1 (stereo not drawn),-75.8
19,CCOc1ncccc1CNCc1c(C(C)C)nn(C)c1N(C)C,-7.19
20,Cc1ccc(O)c(CN(CCCn2ccnc2)Cc2ccc(C)s2)c1,43
